In all, about 5,500 compounds went through this assay and about 2,000 (36%) were called active. Another 18% or so got no clear call; they are omitted. No stated cut-off is given here; in the data, active means normalized growth mostly below about 0.91 (no sharp cut-off); inconclusive means no clear call, values can overlap the other calls; inactive means mostly above about 0.92. Some of the results follow.
Experiment: chemical genetic growth profiling, strain panel (AID 1159580);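 further: tested at 20 µM; growth read once vehicle control cultures reached saturation at 30 °C; 1 = growth at the plate median or of vehicle wells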
Settings: growth OD

Measured: normalized growth

C=C1C(=O)O[C@@H]2C3O[C@]3(C)CC/C=C(\C)CC[C@@H]12 (some centres not stated)
inactive: S. cerevisiae deletion strains, locus YKL009W, strain mrt4, stronger effect = lower value 0.913 | S. cerevisiae deletion strains, locus YKL085W, strain MDH1 (second series), stronger effect = lower value 0.932 | S. cerevisiae deletion strains, locus YKL085W, strain MDH1, stronger effect = lower value 0.932 | S. cerevisiae deletion strains, locus YKL160W, strain elf1, stronger effect = lower value 0.946 | S. cerevisiae deletion strains, locus YKR026C, strain gcn3, stronger effect = lower value 0.991 | S. cerevisiae deletion strains, locus YKR091W, strain srl3, stronger effect = lower value 0.99 | S. cerevisiae deletion strains, locus YLL001W, strain dnm1, stronger effect = lower value 0.968 | S. cerevisiae deletion strains, locus YLL026W, stronger effect = lower value 0.987 | S. cerevisiae deletion strains, locus YLL041C, strain sdh2, stronger effect = lower value 0.987 | S. cerevisiae deletion strains, locus YLR027C, strain aat2, stronger effect = lower value 0.969 | S. cerevisiae deletion strains, locus YLR058C, strain SHM2, stronger effect = lower value 0.934 | S. cerevisiae deletion strains, locus YLR102C, strain apc9, stronger effect = lower value 0.944 | S. cerevisiae deletion strains, locus YLR113W, strain HOG1, stronger effect = lower value 0.932 | S. cerevisiae deletion strains, locus YLR221C, strain rsa3, stronger effect = lower value 0.993 | S. cerevisiae deletion strains, locus YLR258W, strain gsy2, stronger effect = lower value 0.999 | S. cerevisiae deletion strains, locus YLR320W, strain mms22, stronger effect = lower value 0.893 | S. cerevisiae deletion strains, locus YLR342W, strain FKS1, stronger effect = lower value 0.94 | S. cerevisiae deletion strains, locus YLR357W, strain rsc2, stronger effect = lower value 1.08 | S. cerevisiae deletion strains, locus YLR370C, strain arc18, stronger effect = lower value 0.964 | S. cerevisiae deletion strains, locus YLR384C, strain iki3, stronger effect = lower value 0.975 | S. cerevisiae deletion strains, locus YML120C, strain ndi1, stronger effect = lower value 0.96 | S. cerevisiae deletion strains, locus YMR058W, strain fet3, stronger effect = lower value 0.992 | S. cerevisiae deletion strains, locus YMR129W, stronger effect = lower value 0.993 | S. cerevisiae deletion strains, locus YMR205C, strain PFK2, stronger effect = lower value 0.938 | S. cerevisiae deletion strains, locus YMR231W, strain pep5, stronger effect = lower value 0.982 | S. cerevisiae deletion strains, locus YMR263W, strain SAP30, stronger effect = lower value 0.9 | S. cerevisiae deletion strains, locus YNL128W, strain TEP1, stronger effect = lower value 0.925 | S. cerevisiae deletion strains, locus YNL183C, strain NPR1, stronger effect = lower value 0.952 | S. cerevisiae deletion strains, locus YNL209W, strain ssb2, stronger effect = lower value 0.979 | S. cerevisiae deletion strains, locus YNL248C, strain rpa49, stronger effect = lower value 0.897 | S. cerevisiae deletion strains, locus YNL250W, strain rad50, stronger effect = lower value 0.933 | S. cerevisiae deletion strains, locus YNL322C, strain KRE1 (second series), stronger effect = lower value 0.981 | S. cerevisiae deletion strains, locus YNR049C, strain mso1, stronger effect = lower value 0.997 | S. cerevisiae deletion strains, locus YOL006C, strain TOP1, stronger effect = lower value 0.547 | S. cerevisiae deletion strains, locus YOL012C, strain htz1 0.318 | S. cerevisiae deletion strains, locus YOR001W, strain rrp6, stronger effect = lower value 1.01 | S. cerevisiae deletion strains, locus YOR061W, strain CKA2, stronger effect = lower value 0.918 | S. cerevisiae deletion strains, locus YOR069W, strain VPS5, stronger effect = lower value 0.935 | S. cerevisiae deletion strains, locus YOR070C, strain gyp1, stronger effect = lower value 0.977 | S. cerevisiae deletion strains, locus YOR080W, strain dia2, stronger effect = lower value 0.998 | S. cerevisiae deletion strains, locus YOR083W, strain WHI5, stronger effect = lower value 0.965 | S. cerevisiae deletion strains, locus YOR106W, strain vam3, stronger effect = lower value 0.955 | S. cerevisiae deletion strains, locus YOR231W, strain MKK1, stronger effect = lower value 0.977 | S. cerevisiae deletion strains, locus YOR265W, strain rbl2, stronger effect = lower value 0.978 | S. cerevisiae deletion strains, locus YOR270C, strain vph1, stronger effect = lower value 0.92 | S. cerevisiae deletion strains, locus YOR290C, strain snf2, stronger effect = lower value 0.971 | S. cerevisiae deletion strains, locus YOR316C, strain cot1, stronger effect = lower value 0.93 | S. cerevisiae deletion strains, locus YPL051W, strain arl3, stronger effect = lower value 0.921 | S. cerevisiae deletion strains, locus YPL078C, strain atp4, stronger effect = lower value 0.94 | S. cerevisiae deletion strains, locus YPL106C, strain sse1, stronger effect = lower value 0.869 | S. cerevisiae deletion strains, locus YPL240C, strain hsp82, stronger effect = lower value 0.991 | S. cerevisiae deletion strains, locus YPL256C, strain CLN2, stronger effect = lower value 0.93 | S. cerevisiae deletion strains, locus YPR167C, strain met16, stronger effect = lower value 0.932
active: S. cerevisiae deletion strains, locus YJR075W, strain HOC1, stronger effect = lower value 0.828 | S. cerevisiae deletion strains, locus YKL068W, stronger effect = lower value 0.936 | S. cerevisiae deletion strains, locus YKL190W, strain CNB1, stronger effect = lower value 0.796 | S. cerevisiae deletion strains, locus YKR001C, strain vps1, stronger effect = lower value 0.544 | S. cerevisiae deletion strains, locus YLR039C, strain RIC1, stronger effect = lower value 0.245 | S. cerevisiae deletion strains, locus YLR262C, strain YPT6 (second series), stronger effect = lower value 0.566 | S. cerevisiae deletion strains, locus YLR262C, strain YPT6, stronger effect = lower value 0.193 | S. cerevisiae deletion strains, locus YLR268W, strain sec22, stronger effect = lower value 0.68 | S. cerevisiae deletion strains, locus YLR330W, strain CHS5, stronger effect = lower value 0.849 | S. cerevisiae deletion strains, locus YLR342W, strain FKS1 (second series), stronger effect = lower value 0.536 | S. cerevisiae deletion strains, locus YLR371W, strain rom2, stronger effect = lower value 0.791 | S. cerevisiae deletion strains, locus YLR418C, strain cdc73, stronger effect = lower value 0.42 | S. cerevisiae deletion strains, locus YML016C, strain PPZ1, stronger effect = lower value 0.911 | S. cerevisiae deletion strains, locus YML032C, strain rad52, stronger effect = lower value 0.87 | S. cerevisiae deletion strains, locus YML124C, strain tub3, stronger effect = lower value 0.929 | S. cerevisiae deletion strains, locus YMR078C, strain ctf18, stronger effect = lower value 0.741 | S. cerevisiae deletion strains, locus YMR125W, strain sto1, stronger effect = lower value 0.792 | S. cerevisiae deletion strains, locus YMR223W, strain ubp8, stronger effect = lower value 0.801 | S. cerevisiae deletion strains, locus YMR307W, strain GAS1, stronger effect = lower value 0.26 | S. cerevisiae deletion strains, locus YNL067W, strain RPL9B, stronger effect = lower value 0.808 | S. cerevisiae deletion strains, locus YNL071W, strain lat1, stronger effect = lower value 0.804 | S. cerevisiae deletion strains, locus YNL153C, strain GIM3, stronger effect = lower value 0.822 | S. cerevisiae deletion strains, locus YNL233W, strain BNI4, stronger effect = lower value 0.763 | S. cerevisiae deletion strains, locus YNL271C, strain bni1, stronger effect = lower value 0.905 | S. cerevisiae deletion strains, locus YNL298W, strain CLA4, stronger effect = lower value 0.878 | S. cerevisiae deletion strains, locus YNL307C, strain MCK1, stronger effect = lower value 0.165 | S. cerevisiae deletion strains, locus YNL322C, strain KRE1, stronger effect = lower value 0.861 | S. cerevisiae deletion strains, locus YNR052C, strain pop2, stronger effect = lower value 0.818 | S. cerevisiae deletion strains, locus YOL147C, strain pex11, stronger effect = lower value 0.883 | S. cerevisiae deletion strains, locus YOR136W, strain idh2, stronger effect = lower value 0.905 | S. cerevisiae deletion strains, locus YOR144C, strain elg1, stronger effect = lower value 0.901 | S. cerevisiae deletion strains, locus YOR184W, strain ser1, stronger effect = lower value 0.628 | S. cerevisiae deletion strains, locus YPL055C, strain LGE1, stronger effect = lower value 0.743 | S. cerevisiae deletion strains, locus YPL241C, strain CIN2, stronger effect = lower value 0.922 | S. cerevisiae deletion strains, locus YPR119W, strain clb2, stronger effect = lower value 0.908 | S. cerevisiae deletion strains, locus YPR141C, strain kar3, stronger effect = lower value 0.902 | S. cerevisiae deletion strains, locus YPR163C, strain tif3, stronger effect = lower value 0.355 | S. cerevisiae deletion strains, strain wtn01, stronger effect = lower value 0.786 | S. cerevisiae strains, strain wild type, stronger effect = lower value 0.806
